Here are results for 94 compounds from PubChem BioAssay AID1566 (Sanford-Burnham Center for Chemical Genomics, 2009).

The structures appear in SMILES notation. The campaign covered roughly 290,000 compounds. About 1,800 (0.62%) were called active. The full list was thinned out, with actives kept by preference. Values without a mark were called inactive. Cut-off read from the data, not from the text of the source: active = inhibition above about 50%; inactive = the rest.

This test can be described thus: NOD2 signaling inhibitors, cell-based, luminescence, uHTS, HEK293 (AID 1566). Conditions: HEK293 NOD2/NF-kB luciferase reporter, at 4 µM, hits give high values.
As for `CC[n+]1c(C)sc2cc(C)ccc21`, the inhibition was 5.7%. Then `O=C(Nc1ccncc1)c1c(F)c(F)c(F)c(F)c1F`, with 8.8%; and `Cc1ccc(/C=N/NC(=O)CSc2nc3ccccc3c(=O)n2-c2ccccc2C)s1`, with -0.2%; and `Cc1ccc(C(C#N)c2ccc3c(C(F)(F)F)cc(C(F)(F)F)nc3n2)cc1` (centres undefined), with 19.1%. Then `CCn1c(SCC(=O)N2CCc3ccccc3C2)nc2sc(C)c(C)c2c1=O`, with 17.7%; and `O=C(N/N=C/c1ccccc1O)NC12CC3CC(CC(C3)C1)C2`, with -29.5%; and `CS(=O)(=O)N(CC(=O)Nc1cccc(Cl)c1)c1ccccc1Cl`, with -11.8%. For `CCOc1ccccc1NC(=O)CCc1nnc2ccc(N3CCC4(CC3)OCCO4)nn12` the value was -11.6%.

For the compound `O=[N+]([O-])c1ccc(C2OCCO2)cc1CS(=O)(=O)c1ccccc1`, the inhibition is -3.4%. Then `COC(=O)c1cccc(Cn2c(Cl)c(/C=N/Nc3ccccc3C)sc2=O)c1`, with 10.1%. Then `Cc1ccc(N=C2C(=O)Nc3ccccc32)cc1`, with 4%; and `CC(=O)Nc1cc2ccccc2oc1=O`, with 9%; and `O=C(O)c1cccc(Cn2c(Cl)c(/C=N/Nc3ccccc3)sc2=O)c1`, with 14.5%. Consider `CC(C)OC(=O)Nc1ccc(Oc2c(F)c(F)c(F)c(F)c2F)cc1`, for which the inhibition was -5.3%. Then `S=C(NCc1ccccc1)NN1CCOCC1`, with 1.7%. For `CC(O)c1cccc(NC(=O)CCC(=O)O)c1` (centres undefined) the value was 0.6%; for `O=C(CCS(=O)(=O)c1ccccc1)NC1CCCCC1`, -43.9%; for `Cc1ccccc1NC(=O)C(C)Sc1nnc(-c2ccncc2)n1CC1CCCO1` (centres undefined), -16.6%.

As for `Nc1ccc(Oc2cc(N)cc(Oc3ccccc3)c2)cc1`, the inhibition was -93.4%. Take `COc1ccc(OC)c(S(=O)(=O)N/N=C\c2ccc3c(c2)OCO3)c1`: the inhibition was -26.9%. Consider `COC(=O)C1CCN(C(=O)Cc2ccc(Br)cc2)CC1`, for which the inhibition was -8.4%. For `COc1ccc(NC(=O)c2cc([N+](=O)[O-])ccc2N2CCCC2)cc1` the value was 7.4%; for `Clc1ccc(C2[C@H]3CN(Cc4ccc(-c5ccccc5)cc4)[C@H](c4ccccc4)C34CC2(c2ccccc2)C4)cn1` (some centres undefined), 6.2%. Regarding `CCOC(=O)Cc1c(C)nc(-c2ccccc2)[nH]c1=O`, the inhibition was -6.7%. For `O=C(CNC(=O)c1ccc(Oc2ccccc2)cc1)OC1CCCCC1=O` (centres undefined) the value was 10.8%; for `O=C(O)CCSc1nc2ccccc2s1`, 65.2% (active); for `O=C(NCCc1ccc(C(F)(F)F)cc1)C1CCC(=O)N(CCc2cccc(F)c2)C1` (centres undefined), -4.6%.

In the case of `Cc1ccccc1N=C1NC(=O)/C(=C/c2cccn2-c2cccc(C(=O)O)c2)S1`, the inhibition is 10.7%. As to `C[C@]12CCC3C(CC[C@H]4CC(O)CC[C@]34C)C1CC/C2=N/NC(=O)c1ccncc1` (some centres undefined), the inhibition was -5.7%.

On to `O=C(O)c1cc(-c2ccc(N3CCOCC3)cc2)nn1-c1ccccc1Cl`, for which the inhibition is 3.2%. Then `COc1ccc(C(=O)N/N=C/c2c(CO)cnc(C)c2O)cc1`, with -27.8%; and `COc1ccc(C(=O)Nc2cc(OC)c(Cl)cc2OC)cc1`, with 4.7%; and `O=C(NCc1ccccc1Cl)C1CCCN(c2ncnc3c2nc2n3CCCCC2)C1` (centres undefined), with 18.9%. Then `COCc1cc(=O)[nH]c(Nc2nc3ccc(C)cc3o2)n1`, with 62.8% (active).

Take `O=C(CSc1nn(-c2ccc(F)cc2)c(=S)s1)N1CCN(C(=O)c2ccco2)CC1`: the inhibition was 4.8%. Then `COc1ccc(NC(=O)CO/N=C(\C)c2cccs2)cc1`, with -10.2%; and `O=C1CCCCC1Sc1nnc(-c2ccc3c(c2)OCO3)o1` (centres undefined), with 71.3% (active); and `Cc1ccc2c(COC(=O)c3c(C)noc3C)cc(=O)oc2c1`, with 0.4%. As for `CN(C)S(=O)(=O)c1cccc(NC(=O)c2cnccn2)c1`, the inhibition was 6.9%. Then `CCOc1ccc(CN(C)CC(=O)Nc2cc(OC)c([N+](=O)[O-])cc2C)cc1`, with -8%. As to `CC(=O)N/C(=C\c1ccc2c(c1)OCO2)C(=O)NC(C(=O)O)c1ccccc1` (centres undefined), the inhibition is 19.8%. Then `COc1ccc(C2C(C(=O)c3ccco3)=C(O)C(=O)N2CCCn2ccnc2)c(OC)c1` (centres undefined), with -6.9%. Then `CCN1CCN(CCC(=O)Nc2ccc(F)c(F)c2)CC1`, with 1.5%; and `COc1ccc(-c2cc(=O)oc3cc(OCC(=O)N4C[C@H]5C[C@@H](C4)c4cccc(=O)n4C5)ccc23)cc1`, with 3.1%. Regarding `CCCCN(Cc1ccco1)C(=O)c1cc2c(=O)[nH]c3ccc(C)cc3c2s1`, the inhibition is 34.9%. For `COc1ccc(Nc2cc(Nc3ccc(OC)cc3)ncn2)cc1` the value was -19.7%. As for `COc1ccc(S(=O)(=O)N/N=C\c2ccc3c(c2)OCO3)c(OC)c1`, the inhibition was 51.2% (active).

`COc1ccc(-c2[nH]ncc2CN2CCN(c3ccccn3)CC2)c(OC)c1`: the inhibition was 11.3%. Then `O=C(CSc1nc2ccccc2[nH]1)Nc1cccc(S(=O)(=O)N2CCOCC2)c1`, with 24.9%; and `c1ccc(CNc2ncnc3sccc23)cc1`, with 44.5%; and `CCCCn1c(N)c(N(CC(C)C)C(=O)c2cccc(S(=O)(=O)N3CCCCCC3)c2)c(=O)[nH]c1=O`, with 0.1%. For `CC[n+]1c(/C=C/c2ccc(OC)c(OC)c2)ccc2ccccc21` the value was -117%; for `COc1ccccc1C(=O)Nc1ccc(C(=O)Nc2ccccc2C(=O)O)cc1`, 59.6% (active). For `CCOC(=O)CC1C(=O)NCCN1c1nc2c(C)cccn2c(=O)c1/C=C1\SC(=S)N(C(C)CC)C1=O` (centres undefined) the value was 49%.

Consider `COCc1ccc(CN2CCC(C(=O)Nc3cccc(-c4cscn4)c3)CC2)o1`, for which the inhibition is 7.2%. Then `CC1(C)CC(=O)C=C(N2CCN(C3=CC(=O)CC(C)(C)C3)CC2)C1`, with -10.7%; and `N#CC(=C=[N-])c1nc2ccccc2nc1-[n+]1cccc(NC(=O)c2cccs2)c1`, with 10%; and `Cc1nc(SCc2ccc(C(=O)O)cc2)nc2c1CCCC2`, with 54.6% (active). Then `COc1ccc(OC(=O)Nc2ccccc2)cc1`, with -3.6%; and `CC(C)Cc1cc(C(=O)N2CCCC(C(=O)c3cc(F)ccc3F)C2)n(C)n1` (centres undefined), with 23.7%; and `O=C(O)CSc1cc(NS(=O)(=O)c2ccc(Br)cc2)c2ccccc2c1O`, with 57.2% (active). In the case of `COc1ccc(N2CCN(C(=O)c3nc4nc(C)cc(C)n4n3)CC2)cc1`, the inhibition was 7.4%. Then `CCCS(=O)(=O)c1nc(S(=O)(=O)c2ccc(C)cc2)c(N2CCN(CC)CC2)s1`, with -12.7%; and `COc1ccc(NC(=O)c2cc3ccccc3cc2OC)cc1`, with -18.7%.

As to `Cc1cccc(NC(=O)CCSc2ccccc2)c1C`, the inhibition was -32.5%. Then `CCCNC(=O)CCCN1C(=O)c2ccccc2Sc2ncccc21`, with 7.1%.

With `Cc1cccc(N2CCN(C(=O)C3CCCCC3)CC2)c1C`, the inhibition is -34.8%. For `O=C(O)c1ccc(Nc2nc3ccccc3nc2NS(=O)(=O)c2cccs2)cc1` the value was 7.1%; for `C=CCn1c(C)cc(C2=NNC(=NCC)SC2)c1C`, 92.6% (active); for `CC(C)(C)OC(=O)N1CCC(c2cc(=O)n3[nH]c(-c4ccc(Cl)cc4)cc3n2)CC1`, 8%. Then `Cc1ccc(C(=O)C[n+]2ccc3ccccc3c2)cc1`, with 9%; and `O=[N+]([O-])c1ccc(-c2c(O)c3ccccc3c3nc4ccccc4nc23)cc1`, with 58.6% (active); and `OCCN1CCN(Cc2cc(Cl)c3cccnc3c2O)CC1`, with -47.1%. For `CN1/C(=C/C=C(/C#N)C(N)=O)C(C)(C)c2ccccc21` the value was -25.4%; for `COCCN=C1NN=C(c2cc(C)n(CC3CCCO3)c2C)CS1` (centres undefined), 19.4%.

`Cc1ccc(S(=O)(=O)N2CCN(CC(=O)Nc3ccc([N+](=O)[O-])cc3)CC2)cc1C`: the inhibition is -86.3%. Take `C=CCn1c(C)cc(C(=O)COc2ccc(S(=O)(=O)N3CCCC3)cc2[N+](=O)[O-])c1C`: the inhibition is -1.6%. As for `Cc1cc(/C=c2/sc3nc4ccccc4n3c2=O)c(C)n1-c1ccccn1`, the inhibition is 3.6%. For `COc1ccc2cc(/C=C3\SC(=S)NC3=O)c(N3CCOCC3)nc2c1` the value was 42.8%; for `Cc1ccc(C(=O)NC(=S)NNS(=O)(=O)c2ccc(C)cc2)cc1`, 7.8%; for `O=C(Nc1nc2c(F)cc(F)cc2s1)c1ccccn1`, 38.3%. Then `COc1ccc(NC(=O)C(Cl)=C(Cl)Cl)cn1`, with -25.2%; and `Cc1cccc(/C=N\NC(=O)c2ccccc2-n2cccc2)c1`, with -1.5%. In the case of `CCCc1cc(=O)oc2c3c(c(Cl)cc12)OCN(CCCO)C3`, the inhibition was -64.8%. Then `Cc1nc2ccc(NC(=O)c3ccc(Cl)c(S(=O)(=O)N(C)c4ccccc4)c3)cc2s1`, with 38.6%; and `COc1ccc(N(CC(=O)Nc2ccc(C)c(C)c2)C2=NC3CS(=O)(=O)CC3S2)cc1` (centres undefined), with 10.8%; and `CC(C)=C(NC(=O)c1ccccc1)C(=O)NCc1ccccc1`, with -7%. For `C/C(Cn1nnc([N+](=O)[O-])n1)=N\NC(=O)c1cccc(Cl)c1`, the inhibition is 48.8%. Then `O=C(CNc1ccccc1)N/N=C/c1ccc([N+](=O)[O-])o1`, with 46.1%.

For the compound `CCCCC(CC)CNC(=O)c1cc2ccccc2c(=O)o1` (centres undefined), the inhibition is 9.7%. Then `COc1ccc(N(CC(=O)NC(C)(C)C)C(=O)CCC(=O)Nc2nccs2)cc1`, with 5.1%. For `CC(=O)Nc1ccc(NC(=O)CSc2nc3nc(-c4cccs4)cc(C(F)(F)F)c3c(=O)[nH]2)cc1` the value was 5.7%; for `COc1ccc(C(O)(C(C)C)C(CN2CCOCC2)c2ccccc2)cc1` (centres undefined), 8.6%.

As to `CCOc1ccc(NC(=O)Nc2ccon2)cc1`, the inhibition is -25.3%.
